# In the library only some 7.5% were active in any assay of this set; here they are far more common.
# HCMV inh: inhibitors of human cytomegalovirus; HFF cells, HCMV-luciferase reporter, 72 h; stronger effect = lower value; activity change, negative = inhibition, % at 57.5 µM; 4.5% of 410,000 active; AID 1259415; in the data active = activity change below about -60%; inconclusive = no clear call, values can overlap the other calls; inactive = above about -39%
#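 Steps: HFFs plated, 16 h 37C; compounds added; HCMV-luciferase added to MOI 1 PFU/cell; 72 h 37C; OneGlo reagent, 5 min room temperature; luminescence read, normalized to controls.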
# FBPA Giardia inh: blocks Giardia fructose-bisphosphate aldolase activity; A8B2U2; purified Giardia FBPA; Potency, µM (highest dose often 59.6 µM), without a hit: at the highest dose activity, negative = inhibition, usual class: inhibitors; 0.71% of 290,000 active; AID 2451; also: potency is read from the fitted curve at half-maximal effect; nearly all actives have a fitted effect of over 55% in size
# Target sequence (A8B2U2 whole entry, looked up): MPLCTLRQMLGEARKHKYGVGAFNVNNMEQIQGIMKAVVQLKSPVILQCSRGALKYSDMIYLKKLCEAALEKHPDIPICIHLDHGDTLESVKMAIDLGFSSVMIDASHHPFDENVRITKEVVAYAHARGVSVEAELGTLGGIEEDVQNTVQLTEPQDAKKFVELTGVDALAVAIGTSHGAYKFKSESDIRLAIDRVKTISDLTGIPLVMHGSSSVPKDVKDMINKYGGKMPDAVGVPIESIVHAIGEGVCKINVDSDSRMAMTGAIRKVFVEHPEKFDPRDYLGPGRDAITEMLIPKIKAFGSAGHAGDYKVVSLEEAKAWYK
#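 Giardia FBPA (40 nM reagent) was preincubated 10 min at RT with compound (up to 57.5 uM final), then substrate plus GAPDH/TPI/NAD/arsenate coupling system with diaphorase/resazurin was added; resorufin fluorescence (525/598 nm) was read after 20 min.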
# Vaccinia mCherry: vaccinia inhibition (mCherry reporter). 0.63% of 310,000 active. Potency, µM (titrated, usually from 36.5 µM), for the others: top-dose activity change, negative = inhibition, most hits filed as inhibitors. AID 720579. Vaccinia virus mCherry reporter infection, fluorescence; calls by dose curve; tested in A549 cells; also: potency is read from the fitted curve at half-maximal effect; nearly all actives have a fitted effect of over 35% in size
# HCV inh: HCV inhibition | 3.4% of 340,000 active | Huh7.5.1 HCVcc-Cre infection, luciferase reporter, 44 h | Potency, µM (top dose mostly 41.8 µM), for the others: at the top dose activity change, negative = inhibition, actives largely listed as inhibitors | AID 651820; also: potency is read from the fitted curve at half-maximal effect
#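 Luciferase read-out (15 sec integration) after a 15 min room-temperature substrate step quantifies HCVcc-Cre infection. Cells, 1,000 per well, had compound added 4 h post-plating, then virus at ~0.5 moi, and were cultured 44 h.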
# Vaccinia Venus: vaccinia inhibition (Venus reporter); Vaccinia virus Venus reporter expression, fluorescence; Potency, µM (series often up to 36.5 µM), for the others: at the highest dose activity change, negative = inhibition, most hits filed as inhibitors; 0.46% of 330,000 active; AID 720580; calls by dose curve; tested in A549 cells; also: potency is read from the fitted curve at half-maximal effect; nearly all actives have a fitted effect of over 30% in size
# FMDV antiviral: blocks foot and mouth disease virus. FMDV antiviral cell-based qHTS. Potency, µM (titrated, usually from 57.9 µM), for the others: at the highest dose activity change, negative = inhibition, hits mostly inhibitors. 1.2% of 410,000 active. AID 1159524; calls by dose curve; tested in HEK293T cells; also: read-out not given here; potency is read from the fitted curve at half-maximal effect; nearly all actives have a fitted effect of over 45% in size
# Active calls of the source: *; i = inactive; ? = inconclusive; nt = no result shown; [ ] = remark or other dose. Unless noted, calls follow the shape of the dose curve; as a rule, active = well fitted curve in the direction sought with a large enough effect; inconclusive = small, poorly fitted or top-dose-only effect, or another doubt; inactive = no such curve, though single readings can be large; an effect the other way counts as inactive or inconclusive. % is scaled to controls: 0 for no effect and ±100 for the full control effect.
SMILES,HCMV inh,FBPA Giardia inh,Vaccinia mCherry,HCV inh,Vaccinia Venus,FMDV antiviral
COc1ccc2[nH]cc(C(=O)CN3CC(C)CC(C)C3)c2c1 (stereo not given),56,-1%,-16%,-11%,-21%,6%
O=C1CCN(S(=O)(=O)c2ccccc2)CCN1CCOCc1ccc(C(F)(F)F)cc1,-34,-1%,?,10µM*,?,?
CCCCNC(=O)C(CC)n1c(SCc2cccc(F)c2)nc2ccncc21 (stereo not given),nt,nt,3%,nt,-13%,nt
Cc1ccc(NC(=O)CN(C)C(=O)Cn2ncc(Cl)c(Cl)c2=O)cc1,-100*,1%,?,3.2µM*,?,0%
Cc1cc(O)c(-c2cc(O)c(C)cc2O)cc1O,33,16µM*,nt,?,nt,?
CCN(CC)c1ccc(C(=C2C=CC(=[N+](CC)CC)C=C2)c2ccccc2)cc1,-100*,18µM*,?,?,2µM*,3.5µM*
CCc1ccccc1NC(=O)CSC1=Nc2ccccc2C2=NC(Cc3ccccc3)C(=O)N12 (stereo not given),-30,nt,-17%,nt,-12%,-9%
CCCCOc1ncnc2c1[nH]c1ccc(OCC)cc12,-20,7%,nt,11%,nt,20%
CCOc1ccc(-n2nc3ccc(NC(=O)CC)cc3n2)cc1,39,-11%,-16%,?,-6%,44%
Cc1ccc(Cl)cc1NS(=O)(=O)c1ccccc1,-20,nt,-3%,8%,-8%,43%
NC(=O)c1ccccc1NC(=O)CN1CCN(Cc2ccc(Cl)cc2Cl)CC1,?,7%,-5%,?,-20%,18µM*
Cc1cccc(OCCNc2cc(N3CCN(CCO)CC3)ccc2[N+](=O)[O-])c1,-3,-20%,10µM*,?,?,20%
O=C(Nc1ccc(Cl)cc1)Nc1ccccc1CC[N+](=O)[O-],14,-5%,-13%,?,-7%,28%
Cc1cc2c(cc1C)NC(CC(=O)NCc1ccccc1)C(=O)N2 (stereo not given),-109*,0%,nt,?,nt,58%
COc1ccc(N2CCN(c3nc4cc(C)ccc4cc3C=O)CC2)cc1,-25,5%,?,11µM*,5%,-19%
CC1(C)CC(=O)C2=C(C1)Oc1nc3ccccc3cc1C2C(C#N)C#N (stereo not given),122,-21%,?,?,11µM*,8.9µM*
C=C1c2cc3c(cc2NC(=S)N1Cc1ccccc1)OCO3,-33,-13%,?,?,-15%,2%
C/C(=N/Nc1ccc([N+](=O)[O-])cc1)c1ccc(C)cc1C,-63*,-8%,?,?,-23%,16%
O=C(/C=C/c1ccccc1)NC(=S)NNC(=O)c1cnccn1,-98*,?,-23%[7.34 µM],?,-16%[7.34 µM],3%
COc1ccc(C#Cc2c(-c3ccc(OC)cc3)oc3ccc(-c4ccc(OC)cc4)cc23)cc1,-3,nt,i,18%,3%,-11%
CC(C)=NOc1cc(NC(=O)CCl)cc([N+](=O)[O-])c1,-83*,-27%,?,25µM*,-26%,7.9µM*
CCOc1ccc(-c2[nH]ncc2-c2ccc(Cl)cc2)c(O)c1,-86*,15%,nt,-12%,nt,-15%
O=C(COc1ccccc1Cl)NCC(c1cccs1)N1CCOCC1 (stereo not given),?,nt,i,?,-11%,-19%
CC(C)(S)[C@@H](N)C(=O)O,-31,13µM*,-14%,5%,-12%,-12%
Nc1cc(Cl)c2nonc2c1[N+](=O)[O-],-95*,?,10µM*,4.5µM*,10µM*,8.9µM*
SMILES,HCMV inh,FBPA Giardia inh,Vaccinia mCherry,HCV inh,Vaccinia Venus,FMDV antiviral
CC(C)NC(=O)c1nnc2n1CCN(Cc1ccc(Cl)c(F)c1)C2,-1,nt,nt,nt,nt,nt
CC(C)C[C@H]1CN([C@@H](Cc2ccc(O)cc2)CN2CCC[C@@H]2CN2C(=S)NC[C@@H]2Cc2ccccc2)C(=S)N1CC1CCCCCC1,-34,nt,-16%,nt,-30%,-11%
Cc1cc(N2CCC(C(=O)Nc3ccc(F)cc3)CC2)nc(-c2ccccc2)n1,-4,1%,?,?,-27%,-27%
CCCOc1ccccc1C(=O)Nc1nc2c(s1)CCCC2,-64*,nt,-13%,nt,-7%,-13%
COc1ccc(CNc2cc(C)nc3ncnn23)c(OC)c1,-81*,2%,nt,?,nt,?
CCSc1ncc(Cl)c(C(=O)Nc2ccccc2)n1,-19,5%,i,-8%,-11%,-19%
COc1ccc(CNC(=O)Nc2nnc([C@@H]3C[C@H](O)[C@@H](CO)O3)s2)cc1,-83*,nt,-6%,nt,-10%,-5%
COc1ccc(/C=C2\SC(=O)N(CCCC(=O)Nc3ccc(C(=O)O)cc3)C2=O)cc1,-101*,nt,-29%,nt,-15%,4µM*
CC(C)CCC(CCNCc1ccccn1)c1ccc(Cl)cc1 (stereo not given),-2,4%,?,-29%,-12%,-3%
C=CCOc1ccc(CNc2nccs2)cc1OC,13,0%,nt,10µM*,-11%,7%
CC(=O)c1ccc(N2CCN(c3ccccc3O)CC2)c([N+](=O)[O-])c1,-6,-5%,?,-23%,-16%,?
COC(=O)CC1C(=O)NCCN1C(=O)CSc1nc2ccc([N+](=O)[O-])cc2s1 (stereo not given),?,-13%,-22%,14%,-14%,-27%
CCN(CC)S(=O)(=O)c1cccc(-c2nnc(SCCCC(=O)c3ccccc3)o2)c1,-24,7%,nt,16µM*,nt,?
O=C(Nc1ccc2oc(-c3ccc4ccccc4c3)nc2c1)c1cccc(Cl)c1Cl,-17,nt,-16%,nt,-9%,21%
Cc1onc(-c2ccccc2)c1C(=O)NCCN1Cc2ccccc2OC(c2ccsc2)C1 (stereo not given),nt,nt,-1%,nt,-9%,-19%
O=C(COc1cccnc1[N+](=O)[O-])NCCc1ccc(Cl)cc1Cl,-64*,-2%,-10%,8%,-18%,-8%
CCOc1cc(NC(=O)c2cccs2)c(OCC)cc1NC(=O)CCC(=O)NCC1CCCO1 (stereo not given),-20,8%,-13%,-17%,-4%,-13%
CCOC(=O)C1(Cc2ccccc2Cl)CCN(Cc2csc(C(C)=O)c2)CC1,-8,-23%,-13%,13µM*,-9%,-22%
C(=C\c1ccnc2ccccc12)/c1ccc(N2CCOCC2)cc1,nt,nt,163%,nt,179%,nt
Cc1csc(NC(=O)CSc2nnc(-c3ccoc3C)o2)n1,50,-3%,nt,?,nt,25%
CN(c1cccc(NC(=O)CN(c2cccc(Cl)c2)S(=O)(=O)c2ccccc2)c1)S(C)(=O)=O,?,-2%,?,11µM*,?,0%
Cc1noc(/C=C/c2cccs2)c1S(=O)(=O)N1CCC(C(=O)NCc2ccccc2Cl)CC1,23,nt,-6%,nt,-11%,-3%
